Compounds with a hit are over-represented: about 21% of the library has one in this group of screens.
Pf growth 96h = P. falciparum growth inhibition at 96 hour, primary screen for plastid delayed-death inhibitors | P. falciparum luciferase reporter growth, 96 h | Potency, µM (doses to about 28.7 µM), for the others: at the highest dose activity change, negative = inhibition, hits mostly inhibitors | 320,000 tested, 6.9% active; note: potency is the fitted concentration of half-maximal effect; % is set by controls: 0 for no effect and ±100 for the full control effect
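Two-generation exposure (96 h) targets delayed-death phenotype. Reporter parasites carrying integrated firefly luciferase, in red cells at 2% hematocrit and 0.05% parasitemia final, kept at 37 C, 5% CO2; luminescence loss indicates inhibition.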
SARS PLP yeast = SARS-CoV PLP inhibition in yeast | 330,000 tested, 0.19% active | Potency, µM (highest dose often 32.9 µM), for the others: top-dose activity, positive = growth rescue, actives largely listed as activators | S. cerevisiae expressing SARS-CoV PLpro, growth rescue; calls by dose curve; note: potency is the fitted concentration of half-maximal effect; 0% is about no effect; nearly all actives have a fitted effect of over 55% in size
Cycloheximide cs = counter-screen hit for Shiga toxin inhibitors, cycloheximide; cell reporter, cycloheximide protein synthesis inhibition counterscreen; max response, %; 300,000 tested, 12% active; AID 2314; in the data active = max response mostly above about 13%, no sharp cut-off; inactive = mostly below about 14%; note: read at 38.3 µM for the half of the compounds with a filed dose; 0% is about no effect
Pf growth 48h = inhibits P. falciparum growth in the first generation, 48 h. AID 504832. P. falciparum luciferase growth in erythrocytes, 48 h. Potency, µM (titrated, usually from 28.7 µM), for inactives: at the highest dose activity change, negative = inhibition, hits mostly inhibitors. 310,000 tested, 5.9% active; note: potency is the fitted concentration of half-maximal effect; % is set by controls: 0 for no effect and ±100 for the full control effect
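Erythrocytes infected with P. falciparum carrying an integrated firefly luciferase reporter (2% hematocrit, 0.1% parasitemia final) were exposed to compounds in RPMI 1640 with 0.5% Albumax at 37 C, 5% CO2. Growth inhibition was scored as reduced luminescence.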
NS1 inh = inhibitors of influenza NS1 protein function; Potency, µM (highest dose often 46.1 µM), for the others: at the top dose activity, positive = more growth; 270,000 tested, 0.4% active; calls by dose curve; note: potency is the fitted concentration of half-maximal effect; actives are rising curves; nearly all actives have a fitted effect of over 50% in size
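A cell-based growth assay was used: compounds that relieve NS1-induced slow growth of budding yeast raise OD600. Assay medium was yeast nitrogen base with ammonium sulphate and -URA supplement, pH 6.0, with 2% galactose.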
Shiga toxin inh = Shiga toxin inhibition. Vero cells, Shiga toxin protein synthesis inhibition reporter. inhibition, % at 38.7 µM. 290,000 tested, 9.2% active. AID 2315; in the data active = inhibition mostly above about 28%, no sharp cut-off; inactive = mostly below about 43%; note: 0% is about no effect
Active calls of the source: *; ? = inconclusive; · = not tested or not shown. Unless noted, calls come from the whole dose curve; as a rule, active = well fitted inhibition curve with a large enough effect; inconclusive = small, poorly fitted or top-dose-only effect, or another doubt; inactive = no such curve, though single readings can be large or run the other way.

SMILES | Pf growth 96h | SARS PLP yeast | Cycloheximide cs | Pf growth 48h | NS1 inh | Shiga toxin inh
CCN(CC)c1ccc(/C=N/NC(=S)NC)c(O)c1 | -22% | 29% | 30* | ? | · | 77*
CC1SCC(=NOCc2ccccc2)CS1 (stereo not drawn) | 40% | 0% | 38* | 71% | 0% | 114*
COCc1cc(N2CCCC2)nc(-c2ccccc2)n1 | -6% | 0% | 6 | -11% | · | -8
Cc1cc(NC(=O)C(C)SCC(=O)Nc2nc3c(F)cc(F)cc3s2)no1 (stereo not drawn) | ? | 7% | · | ? | · | ·
CC(C)N1CCN(Cc2ccc(OCc3ccccc3)cc2)CC1CCO (stereo not drawn) | ? | 0% | 12 | -15% | -3% | -3
COC(=O)[C@@H](NC(=O)NCc1ccccc1Cl)C(C)C | 26% | -1% | 1 | 9% | -2% | -1
Oc1[nH]c2ccccc2c1C1=NCCCC1 | ? | 5% | -6 | 3% | -50% | -10
Cc1cccc(Nc2nc(-c3ccc(F)c(C)c3)cs2)n1 | 10% | -12% | 49* | 11% | 2% | 113*
O=C(c1ccncc1)N(c1ccc2oc3c(c2c1)CCCC3)S(=O)(=O)c1ccc(F)cc1 | 13% | -30% | -2 | 8% | 7% | 13
Cc1ccc2c(c1)CCCN2CC(=O)Nc1cc(S(=O)(=O)N2CCCC2)ccc1Cl | 4.7µM* | 2% | · | 10µM* | · | ·
O=C(CCNS(=O)(=O)c1ccc(Br)s1)NC1CCCC1 | 10µM* | 1% | -2 | ? | 2% | -9
COc1cccc(/C=N/n2c(=S)n(C)c3ccccc32)c1OC | · | -1% | -2 | 24% | -5% | 2
COc1ccc(CC(=O)O/N=C(\N)c2ccncc2)cc1 | 3% | 0% | 15* | 4% | 3% | 82*
Cc1cccc(OCc2nnc(SCc3cc(=O)n4cc(Br)ccc4n3)o2)c1 | · | -3% | -4 | ? | -11% | -15
O=C(OCN1C(=O)c2ccccc2C1=O)c1ccccc1 | 5% | -6% | -4 | 4% | -8% | -9
COc1ccc2sc(N(CCCN(C)C)C(=O)c3ccc(C(=O)c4ccccc4)cc3)nc2c1 | ? | -4% | · | 13µM* | · | ·
Cc1ccc(NC(=O)Cn2nnc3ccccc3c2=O)cc1 | 23% | 2% | 32* | 96% | · | 63
O=C(CNc1ccccc1)Nc1ccc(F)cc1 | · | -2% | 75* | 224% | ? | 118*
Cc1ccc(-c2noc(CSc3nnc(Cc4ccccc4)n3-c3cccc(C)c3)n2)cc1 | · | -10% | 10 | ? | 9% | -19
CCOC(=O)CSc1ccc(-c2nc3ccccc3[nH]2)cn1 | · | -2% | 19 | 8% | -102% | 34
CN(Cc1nc(-c2ccccn2)no1)S(=O)(=O)c1ccc(Br)cc1 | · | -1% | 3 | 18% | -4% | 12
CCN(CC)CCNC(=O)c1ccc(NC(=O)c2ccc(Cl)c(S(=O)(=O)Nc3ccccc3OC)c2)cc1 | 2.3µM* | -1% | -3 | ? | 18% | -2
O=C(Nc1ccc(C2=NCCN2)cc1)c1ccc(C(=O)Nc2ccc(C3=NCCN3)cc2)c(Cl)c1 | ? | -4% | 1 | 0.52µM* | -46% | 5
O=C(CCC(=O)c1cccs1)NNC(=O)c1cc(Cl)ccc1Cl | · | -9% | · | · | · | ·
COc1cc(Cl)c(C)cc1NC(=O)CN(C)C1CCS(=O)(=O)C1 (stereo not drawn) | · | 0% | · | · | · | ·
CC1CCN(C(=O)CCNS(=O)(=O)c2ccccc2)CC1 | ? | 0% | 22* | 62% | ? | 56*
CN1C2CCC1CC(OC(=O)c1ccc(Cl)cc1)C2 (stereo not drawn) | 1% | ? | -2 | ? | 2% | -23
Nc1nc(CSc2ncccn2)nc(Nc2ccccc2)n1 | · | 3% | 62* | 196% | -4% | 139*
CCC1CCc2sc(C(=O)NCC3CCCO3)cc2C1 (stereo not drawn) | 371% | -5% | · | 224% | · | ·
Nc1cc(OC(=O)c2cccs2)nn1S(=O)(=O)c1ccccc1 | ? | 6% | 1 | 4% | -3% | 3
